From the supplement of paper PMC10849652
Targets with a hit are over-represented here; the source holds about 7,900 in all. About 0.6% of all pairs of compound and target were hits. A number with no mark means an inactive call.

Columns and labels:
Assay in all cases: log2 fold change, soluble protein after heating vs DMSO (PISA); higher = thermal stabilisation; K562 cells, 10 uM, 30 min; active = over 0.2 and 3.5 SD of the protein, either way, in both replicates (recomputed)
[1] = compound: NC(=O)Nc1cc(-c2cccc(F)c2)sc1C(=O)N[C@H]1CCCNC1
Outline: (§1)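 K562 cells at 2×10^6 cells/mL were given 10 μM compound for 30 min. Aliquots then went through 3 min of heating across 48°C-58°C, were pooled, and were extracted in PBS with 0.5% NP-40 at 4°C, and the supernatant after 21,000xg for 90 min was quantified by TMTpro 16plex LC-MS/MS with channel sums equalised. Thermal stability relative to control samples, from duplicates, is given as log2 fold change.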

[2] = compound: NC(=O)c1cnc(N[C@@H]2CCCC[C@@H]2N)nc1Nc1cccc(-n2nccn2)c1
Outline: as §1

[3] = compound: NC1(c2ccc(-c3nc4ccn5c(=O)[nH]nc5c4cc3-c3ccccc3)cc2)CCC1
Outline: as §1

[4] = compound: NCC(=O)Nc1ccc(-n2nc(C(F)(F)F)cc2-c2ccc3c(ccc4ccccc43)c2)cc1
Outline: as §1

entinostat = compound: Nc1ccccc1NC(=O)c1ccc(CNC(=O)OCc2cccnc2)cc1 [entinostat]
Outline: as §1

vorinostat = compound: O=C(CCCCCCC(=O)Nc1ccccc1)NO [vorinostat]
Outline: as §1

citarinostat = compound: O=C(CCCCCCNC(=O)c1cnc(N(c2ccccc2)c2ccccc2Cl)nc1)NO [citarinostat]
Outline: as §1

silmitasertib = compound: O=C(O)c1ccc2c(c1)nc(Nc1cccc(Cl)c1)c1ccncc12 [silmitasertib]
Outline: as §1

[5] = compound: O=C1NC(=O)C(c2cnc3ccccn23)=C1c1cn2c3c(cc(F)cc13)CN(C(=O)N1CCCCC1)CC2
Outline: as §1

[6] = compound: c1cc(OCCN2CCCCC2)cc(-c2n[nH]c3ccc(-c4nnc[nH]4)cc23)c1
Outline: as §1

Chain of UniProt Q7Z4S6 (Q7Z4S6 whole entry, looked up): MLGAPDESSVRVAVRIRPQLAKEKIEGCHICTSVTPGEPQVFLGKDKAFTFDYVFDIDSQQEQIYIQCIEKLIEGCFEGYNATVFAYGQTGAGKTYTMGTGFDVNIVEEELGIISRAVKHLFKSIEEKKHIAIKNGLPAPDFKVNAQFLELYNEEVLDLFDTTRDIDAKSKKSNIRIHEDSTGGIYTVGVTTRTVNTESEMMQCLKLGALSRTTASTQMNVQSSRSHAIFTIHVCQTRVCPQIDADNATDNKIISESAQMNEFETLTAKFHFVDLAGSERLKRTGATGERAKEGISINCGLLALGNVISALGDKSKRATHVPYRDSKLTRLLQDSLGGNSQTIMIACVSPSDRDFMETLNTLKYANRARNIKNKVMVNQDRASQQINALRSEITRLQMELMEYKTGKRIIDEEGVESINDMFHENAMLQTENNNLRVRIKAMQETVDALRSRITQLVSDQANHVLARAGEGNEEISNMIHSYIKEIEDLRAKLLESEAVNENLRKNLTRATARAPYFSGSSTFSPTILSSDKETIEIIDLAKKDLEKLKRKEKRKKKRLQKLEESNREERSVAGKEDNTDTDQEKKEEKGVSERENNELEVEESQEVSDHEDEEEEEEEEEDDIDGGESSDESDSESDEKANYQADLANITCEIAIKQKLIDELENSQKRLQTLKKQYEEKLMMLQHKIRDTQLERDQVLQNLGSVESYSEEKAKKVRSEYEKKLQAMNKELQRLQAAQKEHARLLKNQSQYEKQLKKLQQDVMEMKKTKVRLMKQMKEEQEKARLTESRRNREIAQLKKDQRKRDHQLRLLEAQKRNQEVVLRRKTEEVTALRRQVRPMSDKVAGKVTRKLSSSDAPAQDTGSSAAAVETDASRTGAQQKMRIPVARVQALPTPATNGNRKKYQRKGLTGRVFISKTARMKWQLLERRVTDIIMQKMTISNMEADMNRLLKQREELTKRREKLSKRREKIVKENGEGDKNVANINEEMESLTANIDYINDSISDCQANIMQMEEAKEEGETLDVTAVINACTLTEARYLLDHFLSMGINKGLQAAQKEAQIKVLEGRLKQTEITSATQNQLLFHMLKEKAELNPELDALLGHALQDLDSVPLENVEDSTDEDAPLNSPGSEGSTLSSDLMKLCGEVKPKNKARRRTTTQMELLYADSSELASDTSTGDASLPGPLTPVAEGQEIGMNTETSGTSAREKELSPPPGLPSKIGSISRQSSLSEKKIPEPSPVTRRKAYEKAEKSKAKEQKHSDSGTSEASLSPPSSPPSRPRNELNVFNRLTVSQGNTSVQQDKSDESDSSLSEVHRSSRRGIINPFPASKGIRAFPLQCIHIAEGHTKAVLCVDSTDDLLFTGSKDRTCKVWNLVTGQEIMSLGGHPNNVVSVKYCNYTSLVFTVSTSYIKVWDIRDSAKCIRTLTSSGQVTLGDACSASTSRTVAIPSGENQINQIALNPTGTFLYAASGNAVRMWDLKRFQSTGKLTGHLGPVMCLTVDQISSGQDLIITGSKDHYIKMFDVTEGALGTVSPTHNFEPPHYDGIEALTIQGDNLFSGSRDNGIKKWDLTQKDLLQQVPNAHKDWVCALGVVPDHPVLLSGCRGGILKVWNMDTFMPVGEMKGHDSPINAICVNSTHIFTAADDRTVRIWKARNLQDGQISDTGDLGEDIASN
Chain of UniProt Q6P9B6 (Q6P9B6 whole entry, looked up): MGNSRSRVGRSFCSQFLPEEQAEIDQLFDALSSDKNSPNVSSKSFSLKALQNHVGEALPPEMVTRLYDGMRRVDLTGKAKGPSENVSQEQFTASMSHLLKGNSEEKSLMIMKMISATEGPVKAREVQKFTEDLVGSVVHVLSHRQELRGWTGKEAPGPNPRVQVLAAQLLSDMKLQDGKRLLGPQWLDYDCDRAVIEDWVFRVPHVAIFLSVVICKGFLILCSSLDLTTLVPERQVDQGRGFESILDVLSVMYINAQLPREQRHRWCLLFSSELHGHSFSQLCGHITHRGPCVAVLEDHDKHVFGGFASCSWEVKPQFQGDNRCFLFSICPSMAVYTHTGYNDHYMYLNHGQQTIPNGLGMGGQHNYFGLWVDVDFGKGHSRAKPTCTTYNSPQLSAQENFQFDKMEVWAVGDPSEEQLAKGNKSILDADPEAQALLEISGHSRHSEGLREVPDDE
Chain of UniProt Q14693 (Q14693 whole entry, looked up): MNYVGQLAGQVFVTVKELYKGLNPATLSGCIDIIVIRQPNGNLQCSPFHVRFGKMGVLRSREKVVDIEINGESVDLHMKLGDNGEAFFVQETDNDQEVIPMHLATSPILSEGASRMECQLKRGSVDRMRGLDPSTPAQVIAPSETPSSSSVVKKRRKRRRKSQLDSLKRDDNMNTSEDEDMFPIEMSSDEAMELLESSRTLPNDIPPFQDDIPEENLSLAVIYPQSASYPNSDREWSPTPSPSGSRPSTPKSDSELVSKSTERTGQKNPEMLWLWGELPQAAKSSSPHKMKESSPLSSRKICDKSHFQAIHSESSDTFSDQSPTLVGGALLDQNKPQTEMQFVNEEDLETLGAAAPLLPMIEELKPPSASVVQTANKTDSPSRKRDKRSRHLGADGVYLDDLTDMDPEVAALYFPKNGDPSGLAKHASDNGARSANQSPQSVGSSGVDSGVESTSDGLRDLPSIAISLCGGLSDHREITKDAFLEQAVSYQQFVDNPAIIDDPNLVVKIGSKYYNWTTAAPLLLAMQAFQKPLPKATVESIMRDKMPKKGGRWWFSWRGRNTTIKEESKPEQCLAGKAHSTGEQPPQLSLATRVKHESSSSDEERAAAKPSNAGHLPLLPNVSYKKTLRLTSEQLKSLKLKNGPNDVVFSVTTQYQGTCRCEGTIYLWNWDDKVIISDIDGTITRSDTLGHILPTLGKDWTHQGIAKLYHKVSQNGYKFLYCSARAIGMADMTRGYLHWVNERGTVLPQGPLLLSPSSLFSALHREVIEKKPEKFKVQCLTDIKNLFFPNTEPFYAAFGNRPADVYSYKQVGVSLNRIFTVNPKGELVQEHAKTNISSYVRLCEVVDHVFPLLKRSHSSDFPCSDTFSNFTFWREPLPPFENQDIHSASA
Chain of UniProt Q8IYU8 (Q8IYU8 whole entry, looked up): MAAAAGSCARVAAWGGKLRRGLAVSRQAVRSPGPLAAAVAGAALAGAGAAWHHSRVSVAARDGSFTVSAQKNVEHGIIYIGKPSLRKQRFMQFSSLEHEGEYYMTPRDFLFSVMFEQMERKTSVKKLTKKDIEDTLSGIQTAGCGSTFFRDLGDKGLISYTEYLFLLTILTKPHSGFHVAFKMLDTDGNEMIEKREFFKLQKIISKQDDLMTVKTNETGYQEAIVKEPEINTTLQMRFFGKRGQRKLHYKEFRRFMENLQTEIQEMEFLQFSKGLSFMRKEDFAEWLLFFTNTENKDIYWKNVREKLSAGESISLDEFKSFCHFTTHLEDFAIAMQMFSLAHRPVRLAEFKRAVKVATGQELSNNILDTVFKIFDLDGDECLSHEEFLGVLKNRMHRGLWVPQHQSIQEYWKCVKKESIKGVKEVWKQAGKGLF
Chain of UniProt O95373 (O95373 whole entry, looked up): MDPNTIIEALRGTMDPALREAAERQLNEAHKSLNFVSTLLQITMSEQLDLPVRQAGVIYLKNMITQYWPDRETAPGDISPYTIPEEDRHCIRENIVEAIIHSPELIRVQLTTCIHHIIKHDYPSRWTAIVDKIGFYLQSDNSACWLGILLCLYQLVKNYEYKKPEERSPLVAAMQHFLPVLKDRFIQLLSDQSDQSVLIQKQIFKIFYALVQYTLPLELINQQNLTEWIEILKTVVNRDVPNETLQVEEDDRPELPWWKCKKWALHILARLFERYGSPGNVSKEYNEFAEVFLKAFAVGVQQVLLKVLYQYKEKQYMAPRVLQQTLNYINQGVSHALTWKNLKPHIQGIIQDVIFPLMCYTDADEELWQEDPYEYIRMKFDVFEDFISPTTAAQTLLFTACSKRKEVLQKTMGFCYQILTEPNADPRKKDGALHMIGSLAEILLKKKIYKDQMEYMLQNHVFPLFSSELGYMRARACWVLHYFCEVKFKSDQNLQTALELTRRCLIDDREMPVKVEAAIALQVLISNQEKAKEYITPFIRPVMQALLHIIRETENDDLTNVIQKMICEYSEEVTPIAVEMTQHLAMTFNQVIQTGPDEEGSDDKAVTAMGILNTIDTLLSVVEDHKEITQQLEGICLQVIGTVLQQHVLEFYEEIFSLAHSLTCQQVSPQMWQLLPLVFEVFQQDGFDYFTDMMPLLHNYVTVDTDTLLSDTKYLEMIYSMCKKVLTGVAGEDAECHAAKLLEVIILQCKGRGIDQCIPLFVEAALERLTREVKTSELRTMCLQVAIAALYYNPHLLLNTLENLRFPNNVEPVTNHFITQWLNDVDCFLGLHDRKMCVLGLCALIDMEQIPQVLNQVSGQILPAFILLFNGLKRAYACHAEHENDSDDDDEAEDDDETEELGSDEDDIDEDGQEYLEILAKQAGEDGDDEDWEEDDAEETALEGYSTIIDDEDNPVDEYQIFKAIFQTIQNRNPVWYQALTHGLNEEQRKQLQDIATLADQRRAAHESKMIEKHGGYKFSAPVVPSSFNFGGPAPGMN
Chain of UniProt Q8NC54 (Q8NC54 whole entry, looked up): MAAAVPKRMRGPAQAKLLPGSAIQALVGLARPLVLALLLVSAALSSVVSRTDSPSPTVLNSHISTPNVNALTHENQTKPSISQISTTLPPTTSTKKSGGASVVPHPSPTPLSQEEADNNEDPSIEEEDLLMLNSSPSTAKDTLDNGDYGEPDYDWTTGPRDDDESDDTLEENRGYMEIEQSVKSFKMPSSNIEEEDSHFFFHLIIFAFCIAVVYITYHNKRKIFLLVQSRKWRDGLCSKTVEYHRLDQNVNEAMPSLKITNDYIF

| Target | log2 fold change [1] | log2 fold change [2] | log2 fold change [3] | log2 fold change [4] | log2 fold change (entinostat) | log2 fold change (vorinostat) | log2 fold change (citarinostat) | log2 fold change (silmitasertib) | log2 fold change [5] | log2 fold change [6] |
| --- | --- | --- | --- | --- | --- | --- | --- | --- | --- | --- |
| MCCC2 (UniProt Q9HCC0) | 0.047 | -0.014 | 0.036 | 0.06 | 0.005 | -0.043 | 0.083 | 0.025 | 0.006 | -0.024 |
| LUC7L2 (UniProt Q9Y383) | -0.221 | -0.025 | 0.09 | -0.133 | 0.025 | 0.029 | 0.074 | -0.233 | 0.002 | -0.095 |
| MDN1 (UniProt Q9NU22) | -0.002 | -0.087 | -0.138 | -0.058 | 0.112 | 0.098 | 0.075 | -0.037 | -0.032 | 0.082 |
| KNTC1 (UniProt P50748) | -0.037 | -0.1 | -0.193 | -0.046 | 0.049 | 0.029 | 0.037 | 0.077 | 0.013 | -0.004 |
| IMMT isoform 4 (UniProt Q16891) | -0.022 | -0.083 | -0.132 | -0.056 | 0.021 | 0.008 | 0.007 | -0.038 | -0.031 | -0.035 |
| LPIN1 isoform 7 (UniProt Q14693) | -0.006 | -0.011 | -0.039 | -0.03 | -0.027 | 0.136 | 0.001 | -0.139 | -0.098 | -0.048 |
| KCT2 (UniProt Q8NC54) | 0.047 | -0.029 | -0.378 (active) | 0.013 | -0.054 | 0.022 | 0.05 | 0.035 | 0.047 | -0.02 |
| IPO7 (UniProt O95373) | 0.024 | -0.099 | -0.145 | -0.069 | 0.036 | 0.055 | 0.056 | 0.015 | -0.004 | -0.09 |
| LIAS (UniProt O43766) | -0.079 | 0.014 | -0.035 | -0.016 | -0.047 | -0.17 | -0.093 | 0.026 | 0.062 | -0.022 |
| MAP2K1 (UniProt Q02750) | -0.028 | -0.062 | -0.011 | -0.027 | -0.004 | 0.035 | 0.022 | -0.064 | -0.061 | -0.035 |
| ILF3 isoform 7 (UniProt Q12906) | -0.056 | 0.055 | 0.17 | 0.107 | -0.083 | -0.052 | -0.053 | 0.189 | 0.32 | -0.105 |
| KDM3B (UniProt Q7LBC6) | -0.051 | -0.033 | -0.114 | -0.088 | 0.027 | 0.069 | 0.098 | 0.056 | -0.064 | -0.023 |
| MEAK7 (UniProt Q6P9B6) | -0.011 | -0.117 | -0.122 | -0.025 | 0.027 | 0.069 | 0.053 | -0.028 | -0.021 | 0.016 |
| KIF21A isoform 4 (UniProt Q7Z4S6) | -0.068 | 0.055 | -0.049 | -0.093 | 0.01 | 0.012 | 0.002 | 0.033 | 0.213 | -0.087 |
| MICU2 (UniProt Q8IYU8) | -0.095 | -0.075 | -0.121 | -0.006 | -0.014 | 0.073 | 0.042 | 0.076 | 0.04 | -0.141 |
